Out of some 310,000 compounds screened, about 2,200 (0.71%) showed an effect of 50% or more. Effects have a minus sign here. The list comes from a sample in which strong results are over-represented; it also holds similar structures and randomly drawn compounds.
target: human ether-à-go-go-related gene (hERG) potassium channel (human, UniProt Q12809); test: primary screen, population patch clamp on CHO cells stably expressing hERG; higher = less effect of the substance
Procedure: Briefly, Chinese hamster ovary (CHO) cells stably expressing the hERG channel were dislodged from tissue culture flasks and dispensed into PPC plates. […] During the recording, background leak currents were estimated by a 100 ms step to -80 mV from an initial holding potential of -70 mV and subtracted from the subsequent current measurement. The campaign was conducted in two phases using slight differences in recording protocol. In the first phase, the initial voltage pulse used a 100 ms step to -30 mV from a holding potential of -70 mV, a 2 s conditioning step to +25 mV, and a 2 s test step to -30 mV. During the second phase of the screen, the potential during the conditioning step was raised to +45 mV. In both phases of the campaign, a secondary voltage pulse was applied using the same parameters as the second phase initial pulse. The initial and secondary pulses were applied in the absence of compound, and upon application of 1 μM and 10 μM test concentrations. Small molecule effects on hERG current density were quantified by […].

Sequence of human ether-à-go-go-related gene (hERG) potassium channel (Q12809 whole entry, looked up): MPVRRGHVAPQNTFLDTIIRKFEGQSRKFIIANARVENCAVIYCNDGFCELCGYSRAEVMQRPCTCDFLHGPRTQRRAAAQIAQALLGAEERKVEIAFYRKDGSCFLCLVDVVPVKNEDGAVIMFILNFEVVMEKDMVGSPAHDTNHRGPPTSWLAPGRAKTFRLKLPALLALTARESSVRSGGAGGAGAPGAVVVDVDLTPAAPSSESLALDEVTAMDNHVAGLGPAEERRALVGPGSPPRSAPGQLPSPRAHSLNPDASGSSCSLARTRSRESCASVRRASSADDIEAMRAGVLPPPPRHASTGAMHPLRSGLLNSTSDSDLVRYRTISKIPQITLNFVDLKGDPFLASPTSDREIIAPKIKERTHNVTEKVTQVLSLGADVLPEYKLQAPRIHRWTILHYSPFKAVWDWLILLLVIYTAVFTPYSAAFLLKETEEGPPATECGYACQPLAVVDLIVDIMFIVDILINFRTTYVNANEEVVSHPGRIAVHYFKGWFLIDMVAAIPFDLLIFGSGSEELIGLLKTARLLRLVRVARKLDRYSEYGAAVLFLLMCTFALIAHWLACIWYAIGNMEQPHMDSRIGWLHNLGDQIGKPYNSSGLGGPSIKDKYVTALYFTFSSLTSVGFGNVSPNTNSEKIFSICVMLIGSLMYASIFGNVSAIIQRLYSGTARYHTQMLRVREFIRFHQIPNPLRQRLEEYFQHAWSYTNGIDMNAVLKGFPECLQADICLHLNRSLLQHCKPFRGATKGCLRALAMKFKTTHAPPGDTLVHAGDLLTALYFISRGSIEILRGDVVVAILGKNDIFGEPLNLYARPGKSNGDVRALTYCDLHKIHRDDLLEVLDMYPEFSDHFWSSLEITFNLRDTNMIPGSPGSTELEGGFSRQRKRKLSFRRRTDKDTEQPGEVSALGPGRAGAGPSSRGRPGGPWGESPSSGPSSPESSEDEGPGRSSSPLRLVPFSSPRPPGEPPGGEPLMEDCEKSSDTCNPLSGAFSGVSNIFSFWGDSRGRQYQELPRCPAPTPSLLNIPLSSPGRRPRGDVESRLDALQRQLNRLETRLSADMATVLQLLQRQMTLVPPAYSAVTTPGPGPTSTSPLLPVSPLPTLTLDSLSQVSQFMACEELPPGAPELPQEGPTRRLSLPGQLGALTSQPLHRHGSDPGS

SMILES | hERG current change (%, negative = inhibition) at 1uM
C/C=C/c1ccc(OCCCCNCc2ccco2)c(OC)c1.O=C(O)C(=O)O | -62.6%
Cc1nc2ccccc2nc1CN1CCN(Cc2ccc(F)c(F)c2)C(CCO)C1 (stereo not drawn) | -6.36%
Cc1c(C(=O)Nc2nccs2)oc2ccc(F)cc12 | 14.5%
O=C(COc1coc(CN2CCN(c3ccccc3)CC2)cc1=O)Nc1ccccc1 | 10.3%
O=C(NC1CCN(Cc2ccc(F)cc2)CC1)c1ccccc1 | -15.9%
CS(=O)(=O)n1nc(NCc2cccs2)nc1NCc1cccs1 | 10.5%
CSc1ccc(CN2CCC(Oc3cccc(C(=O)N4CCCC4)c3)CC2)cc1 | -36.7%
COC(=O)C(C)NS(=O)(=O)c1ccc(NC(C)=O)cc1 (stereo not drawn) | 1.66%
O=C(NCCCn1cccn1)C1CCC(=O)N(Cc2ccccc2F)C1 (stereo not drawn) | 7.05%
O=C(C1CCCN(S(=O)(=O)c2cccc3cccnc23)C1)N1CCN(c2ccccc2F)CC1 (stereo not drawn) | -27.5%
CCOc1ccc(CN(C)CC(=O)c2c(N)n(Cc3ccccc3)c(=O)n(CC)c2=O)cc1OC | -82.5%
CCOC(=O)c1oc2ccccc2c1CN1CCN(C)CC1.Cl | -50.2%
Cc1ccc(C(=O)c2c3ccc(C(F)(F)F)cc3[n+]([O-])n2CCCC(N)=O)cc1 | -39%
Cc1ccc(NC(=O)CN2CCC(C(=O)c3ccc(F)cc3)CC2)cc1 | -50.1%
CC(C)COC(=O)CCNc1n[nH]c(=O)[nH]c1=O | 3.64%
CC(=O)c1ccc2c(c1)OCCOCCOc1ccccc1OCCOCCO2 | -82.5%
COc1ccc(OCC(O)COc2ccc(C(=O)O)cc2)cc1 (stereo not drawn) | 8.21%
Cc1ccc(S(=O)(=O)Nc2ccc3c(c2)nc(CN2CCCC2)n3C)cc1 | -9.18%
CN1CCC(=O)N([C@H](CSc2ccccc2)c2ccccc2)CC1 | -46.4%
CC(C)(C)C(=O)Nc1scc(-c2ccc(-c3ccccc3)cc2)c1C(=O)O | 21.8%
COc1ccc(CC2(CO)CCN(S(=O)(=O)N(C)C)CC2)cc1 | 14.7%
Cc1cc(N2CCN(S(=O)(=O)c3ccc(C)c(C)c3)CC2)c2ccccc2n1 | -18.3%
COCCCC1CCN(C(=O)C2CCC(=O)N(CC3CCCCC3)C2)CC1 (stereo not drawn) | 2.85%
COc1ccc(/C=C/C(=O)Oc2ccc(C)cc2)cc1 | 1.29%
CC(C(=O)N1CCN(c2ccc([N+](=O)[O-])cc2)CC1)N1C(=O)C2CC=CCC2C1=O (stereo not drawn) | -50.2%
OC(CNCCc1ccc(Cl)cc1)COc1cc(Cl)ccc1Cl (stereo not drawn) | 2.52%
COc1ccc(/C=C(\NC(=O)c2ccc(C)cc2)C(=O)NCCCN2CCOCC2)cc1OC | 14.1%
